Measurements reported in the supplement of paper PMC6089552.
The campaign covered roughly 3,200 compounds. About 300 (9.4%) showed activity. This excerpt belongs to a sample that is enriched for actives.

Test system: A673/TR/shEF
Test: cell viability (LOESS-normalised, relative to median of negative controls) (log2 ratio); higher = more viable cells (less compound effect), active = hit call of the paper (over 3 MAD below the median)
Settings: treatment time: 72 h
Method in brief: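 Viability of A673/TR/shEF Ewing sarcoma cells was determined by CellTiter-Glo luminescence. The cells, at 1,500 per well in 384-well plates, were grown with or without doxycycline from 24 h before compound addition to switch on EWS-FLI1 shRNA knockdown, then exposed for three days to library compounds at two or more concentrations or to DMSO controls. Signals were LOESS-corrected plate by plate, normalised to the negative-control median and log2-transformed.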

[1] = 0.25 µM, library screen: screen1, EWS-FLI1 expression: high (no doxycycline)
[2] = 0.25 µM, library screen: screen1, EWS-FLI1 expression: low (doxycycline-induced shRNA knockdown)
[3] = 2.5 µM, library screen: screen1, EWS-FLI1 expression: high (no doxycycline)
[4] = 2.5 µM, library screen: screen1, EWS-FLI1 expression: low (doxycycline-induced shRNA knockdown)
[5] = 0.103 µM, library screen: screen3, EWS-FLI1 expression: high (no doxycycline)
[6] = 0.103 µM, library screen: screen3, EWS-FLI1 expression: low (doxycycline-induced shRNA knockdown)
[7] = 0.25 µM, library screen: screen2, EWS-FLI1 expression: high (no doxycycline)
[8] = 0.25 µM, library screen: screen2, EWS-FLI1 expression: low (doxycycline-induced shRNA knockdown)
[9] = 0.308 µM, library screen: screen3, EWS-FLI1 expression: high (no doxycycline)
[10] = 0.308 µM, library screen: screen3, EWS-FLI1 expression: low (doxycycline-induced shRNA knockdown)
[11] = 0.926 µM, library screen: screen3, EWS-FLI1 expression: high (no doxycycline)
[12] = 0.926 µM, library screen: screen3, EWS-FLI1 expression: low (doxycycline-induced shRNA knockdown)
[13] = 2.5 µM, library screen: screen2, EWS-FLI1 expression: high (no doxycycline)
[14] = 2.5 µM, library screen: screen2, EWS-FLI1 expression: low (doxycycline-induced shRNA knockdown)
[15] = 2.8 µM, library screen: screen3, EWS-FLI1 expression: high (no doxycycline)
[16] = 2.8 µM, library screen: screen3, EWS-FLI1 expression: low (doxycycline-induced shRNA knockdown)
[17] = 8.3 µM, library screen: screen3, EWS-FLI1 expression: high (no doxycycline)
[18] = 8.3 µM, library screen: screen3, EWS-FLI1 expression: low (doxycycline-induced shRNA knockdown)
[19] = 25 µM, library screen: screen3, EWS-FLI1 expression: high (no doxycycline)
[20] = 25 µM, library screen: screen3, EWS-FLI1 expression: low (doxycycline-induced shRNA knockdown)
[21] = 0.025 µM, library screen: screen1, EWS-FLI1 expression: high (no doxycycline)
[22] = 0.025 µM, library screen: screen1, EWS-FLI1 expression: low (doxycycline-induced shRNA knockdown)
[23] = 25 µM, library screen: screen1, EWS-FLI1 expression: high (no doxycycline)
[24] = 25 µM, library screen: screen1, EWS-FLI1 expression: low (doxycycline-induced shRNA knockdown)

Measured: cell viability (log2)

CC(C)c1c(O)ccc2c1CC[C@H]1C(C)(C)CCC[C@]21C
inactive: [1] 0.0946 | [2] 0.115 | [3] 0.166 | [4] 0.269

CCN(CC)C(=S)SSC(=S)N(CC)CC
active: [1] -1.42 | [2] -0.538 | [11] -4.24 | [12] -2.11 | [3] -2.82 | [4] -1.78 | [13] -4.17 | [14] -0.213 | [15] -4.24 | [16] -4.26 | [17] -4.26 | [18] -4.27 | [19] -4.26 | [20] -4.25
inactive: [5] 0.0335 | [6] 0.117 | [7] 0.112 | [8] 0.121 | [9] -0.158 | [10] 0.0728

Cc1cc(Cl)ccc1OCC(O)CN1CCN(C)CC1 (stereo not given)
inactive: [1] 0.0377 | [2] 0.029 | [3] 0.0948 | [4] 0.184

N[C@@H](C=O)[C@@H](O)[C@H](O)[C@H](O)CO
inactive: [1] 0.0986 | [2] 0.0199 | [3] 0.192 | [4] 0.145

CN(C)CCC=C1c2ccccc2C=Cc2ccccc21
inactive: [1] 0.131 | [2] 0.0615 | [7] 0.206 | [8] 0.141 | [3] 0.117 | [4] 0.104 | [13] 0.126 | [14] 0.0683

CN(C)CC/C=C1\c2ccccc2COc2ccccc21
inactive: [1] 0.126 | [2] 0.129 | [7] 0.0848 | [8] 0.0467 | [3] 0.131 | [4] 0.118 | [13] 0.142 | [14] 0.121

CN(C)CCC=C1c2ccccc2CCc2ccccc21
inactive: [1] 0.0816 | [2] 0.086 | [8] 0.138 | [3] 0.144 | [4] 0.0763 | [13] 0.0454 | [14] 0.0908
active: [7] -0.148

COc1c(C2COc3cc4c(cc3C2=O)CC(O)C(C)(C)O4)ccc2c1CCC(C)(C)O2 (stereo not given)
inactive: [1] 0.0719 | [2] 0.0278 | [3] 0.0883 | [4] 0.0229

CNC(=O)CN(CCN(CCN(CC(=O)[O-])CC(=O)NC)CC(=O)[O-])CC(=O)[O-].O.[Gd+3]
inactive: [5] 0.106 | [6] -0.0293 | [9] 0.00861 | [10] 0.114 | [11] 0.0946 | [12] 0.0839 | [15] 0.127 | [16] 0.127 | [17] 0.0841 | [18] 0.116 | [19] 0.0924 | [20] 0.134

C=C1[C@@H]([C@@]2(C)C=CC(=O)C(C)(C)[C@@H]2CC(=O)OC)CC[C@@]2(C)C(c3ccoc3)OC(=O)[C@H]3O[C@]132 (stereo not given in full)
inactive: [1] 0.109 | [2] 0.0181 | [3] 0.0641 | [4] 0.0727

CC(=O)O[C@@H]1CC2C(C)(C)[C@H](O)C[C@H](O)[C@]2(C)C2CC[C@@]3(C)[C@H](c4ccoc4)OC(=O)[C@H]4O[C@]43[C@@]21C (stereo not given in full)
inactive: [1] 0.0571 | [2] 0.106 | [3] 0.13 | [4] 0.11

CO[C@H]1C=C[C@@]23c4cc5c(cc4CN(C[C@@H]2O)[C@H]3C1)OCO5
active: [3] -0.415 | [4] -0.623
inactive: [1] 0.0568 | [2] 0.0269

O[C@H]1[C@H]2c3cc4c(cc3CN3CCC(=C[C@@H]1O)[C@H]23)OCO4
inactive: [1] 0.0121 | [2] 0.0722 | [3] 0.0564 | [4] -0.019

CSc1ccc(CN2CCN(Cc3ccco3)CC2)cc1
inactive: [1] 0.0257 | [2] 0.0474 | [3] 0.00049 | [4] 0.109

CC(C)n1cnc2c(NCc3ccccc3)nc(NCCO)nc21
inactive: [21] 0.171 | [22] -0.0915 | [1] 0.129 | [2] -0.0331 | [7] 0.226 | [8] 0.0704 | [3] -0.011 | [4] 0.0676 | [13] 0.247 | [14] 0.0622 | [23] -0.0635 | [24] 0.0737

CC[C@H](CO)Nc1nc(NCc2ccccc2)c2ncn(C(C)C)c2n1
active: [13] -0.591 | [14] -0.646
inactive: [21] 0.0954 | [22] 0.0682 | [5] 0.0283 | [6] -0.038 | [1] 0.0519 | [2] 0.0253 | [7] 0.213 | [8] 0.0581 | [9] 0.0653 | [10] 0.0646 | [11] -0.0162 | [12] 0.042 | [3] 0.0221 | [4] 0.0445 | [15] 0.0824 | [16] -0.0161 | [17] 0.118 | [18] 0.0527 | [23] -0.0359 | [24] 0.0272 | [19] 0.0337 | [20] 0.0206

Cn1cnc2c(NCc3ccccc3)nc(NCCO)nc21
inactive: [21] 0.0452 | [22] 0.063 | [1] 0.0867 | [2] 0.0323 | [7] 0.272 | [8] 0.106 | [3] 0.0349 | [4] 0.0403 | [13] 0.208 | [14] 0.113 | [23] 0.00929 | [24] 0.0531

CN1C(=O)CCC1c1cccnc1 (stereo not given)
inactive: [7] 0.264 | [8] 0.181 | [13] 0.161 | [14] 0.0586

CN[C@H](Cc1ccccc1)C(=O)N1CCC[C@H]1C(=O)N[C@@H](Cc1c[nH]c2ccccc12)C(=O)C(F)(F)C(F)(F)F
inactive: [7] 0.168 | [8] 0.0679 | [13] 0.0864 | [14] 0.0322

C[C@H](CCC(=O)O)[C@H]1CC[C@H]2[C@@H]3C[C@H](O)C4C[C@H](O)CC[C@]4(C)[C@H]3CC[C@]12C (stereo not given in full)
inactive: [1] 0.0369 | [2] -0.0168 | [3] 0.0626 | [4] -0.0216

CO[C@H]1CC2CC[C@@H](C)[C@@](O)(O2)C(=O)C(=O)N2CCCC[C@H]2C(=O)O[C@H]([C@H](C)C[C@@H]2CC[C@@H](OP(C)(C)=O)[C@H](OC)C2)CC(=O)[C@H](C)/C=C(\C)[C@@H](O)[C@@H](OC)C(=O)[C@H](C)C[C@H](C)/C=C/C=C/C=C/1C
active: [5] -0.93 | [6] -0.714 | [9] -0.852 | [10] -0.724 | [11] -0.888 | [12] -0.755 | [15] -0.837 | [16] -0.688 | [17] -0.983 | [18] -0.734 | [19] -1.05 | [20] -0.738

CO[C@H]1C[C@@H]2CC[C@@H](C)[C@@](O)(O2)C(=O)C(=O)N2CCCC[C@H]2C(=O)O[C@H]([C@H](C)C[C@@H]2CC[C@@H](OCCO)[C@H](OC)C2)CC(=O)[C@H](C)/C=C(\C)[C@@H](O)[C@@H](OC)C(=O)[C@H](C)C[C@H](C)/C=C/C=C/C=C/1C
active: [5] -0.823 | [6] -0.667 | [9] -0.931 | [10] -0.779 | [11] -0.921 | [12] -0.761 | [15] -0.899 | [16] -0.779 | [17] -1.09 | [18] -0.731 | [19] -0.943 | [20] -0.733

CO[C@H]1C[C@@H]2CC[C@@H](C)[C@@](O)(O2)C(=O)C(=O)N2CCCC[C@H]2C(=O)O[C@H]([C@H](C)C[C@@H]2CC[C@@H](OC(=O)C(C)(CO)CO)[C@H](OC)C2)CC(=O)[C@H](C)/C=C(\C)[C@@H](O)[C@@H](OC)C(=O)[C@H](C)C[C@H](C)/C=C/C=C/C=C/1C
active: [5] -0.862 | [6] -0.712 | [9] -0.972 | [10] -0.713 | [11] -0.859 | [12] -0.683 | [15] -0.839 | [16] -0.886 | [17] -0.828 | [18] -0.678 | [19] -0.905 | [20] -0.717

CO[C@H]1C[C@@H]2CC[C@@H](C)[C@@](O)(O2)C(=O)C(=O)N2CCCC[C@H]2C(=O)O[C@H]([C@H](C)C[C@@H]2CC[C@@H](O)[C@H](OC)C2)CC(=O)[C@H](C)/C=C(\C)[C@@H](O)[C@@H](OC)C(=O)[C@H](C)C[C@H](C)/C=C/C=C/C=C/1C
active: [5] -0.737 | [6] -0.644 | [9] -0.758 | [10] -0.612 | [11] -0.692 | [12] -0.65 | [15] -0.692 | [16] -0.756 | [17] -0.726 | [18] -0.651 | [19] -0.719 | [20] -0.63

O=C(O)CSc1nnc(COc2ccccc2)n1-c1ccc(Cl)cc1
inactive: [1] 0.0719 | [2] -0.0199 | [3] 0.0305 | [4] 0.0659

CC1(C)C=CC(=O)[C@@]2(C)C1CC(=O)[C@]1(C)C2CC[C@@]2(C)[C@H](c3ccoc3)OC(=O)C3OC321 (stereo not given in full)
inactive: [1] 0.0164 | [2] 0.0615 | [3] 0.135 | [4] 0.0703

C=C(O)CCC/C=C\C[C@@H]1[C@@H](/C=C/[C@H](O)C2Cc3ccccc3C2)[C@@H](F)C[C@@H]1O
inactive: [7] 0.175 | [8] 0.154 | [13] 0.111 | [14] 0.184

Cc1ccc2c(c1)C(N1CCN(C)CC1)=Nc1cccnc1N2
inactive: [7] 0.144 | [8] 0.13 | [13] 0.0813 | [14] 0.0355

CC1(C)C=Cc2cc3ccc(=O)oc3cc2O1
inactive: [1] 0.0334 | [2] 0.0455 | [3] 0.0429 | [4] 0.132
